Experimental data: ChEMBL document CHEMBL4513149, “CO-ADD screening of MMV (CH) - MMV compounds” (2021)
Measured potencies and affinities stand elsewhere.

Experiments:
Staphylococcus aureus = details: Concentration 20 uM; ASSAY_TEST Inhibition of Bacterial Growth; detection method Absorption (OD600); MEDIA CAMHB; plate type 384well; NBS; CORNING #3640; time 18 hr
Escherichia coli = details: Concentration 20 uM; ASSAY_TEST Inhibition of Bacterial Growth; detection method Absorption (OD600); MEDIA CAMHB; plate type 384well; NBS; CORNING #3640; time 18 hr

Row | Compound | Inhibition (Staphylococcus aureus) [%] | Inhibition (Escherichia coli) [%]
1 | CC(C)(C)CN1C(=O)C(c2ccccc2)(c2ccccc2)N=C1N | 17.09 | 4.18
2 | O=[N+]([O-])c1cn2c(n1)OC[C@@H](OCc1ccc(OC(F)(F)F)cc1)C2 [PRETOMANID] | 14.36 | 4.79
3 | CCS(=O)(=O)N(Cc1ccco1)Cc1cc2ccc(C)cc2nc1O | 9.79 | -2.16
4 | c1ccc(-c2[nH]c3ccccc3c2C(c2ccccn2)N2CCCC2)cc1 (stereo unspecified) | 7 | 3.92
5 | O=C1Nc2ccc(Br)cc2C12NCCc1c2[nH]c2ccccc12 (stereo unspecified) | 8.87 | 4.53
6 | CS(=O)(=O)N1CCC(CCn2nc(Cc3cccc4ccccc34)c3c(N)ncnc32)CC1 | 11.8 | -2.01
7 | COc1ccc(-c2cnc3ccc(NCc4ccc(S(N)(=O)=O)cc4)nn23)cn1 | 19.01 | 10.16
8 | CN1CCN(S(=O)(=O)c2ccc(-c3ccc4c(Nc5ncc(Cl)cn5)ccnc4c3)cc2)CC1 | 23.03 | 2.97
9 | CNC(=O)c1nn(C)c2c1C(C)(C)Cc1cnc(Nc3ccc(N4CCN(C)CC4)cc3)nc1-2 [MILCICLIB] | 15.75 | 10.4
10 | O=C(Nc1c(O)cccc1-c1nc2c(C(=O)O)cccc2o1)c1cc(-c2ccccc2)on1 | 0.11 | -12.15
11 | COc1ccc(-c2cnc3ccc(N4CCCC4)nn23)cc1OC | 12.67 | 7.3
12 | COc1ccc2nc(C)cc(OCC(=O)Nc3ccccc3OC)c2c1 | 18.5 | 13.22
13 | FC(F)(F)c1cccc(-c2nc3c(NCc4ccncc4)nccc3[nH]2)c1 | 9.41 | 5.83
14 | COc1ccc(-c2onc(C(F)(F)F)c2-c2ccc(Cl)cc2)c(O)c1 | 22.97 | 5.79
15 | COc1ccccc1OCCCCn1c(C2CC2)nc2ccccc21 | 12.87 | 4.8
16 | O=C(NCCc1ccn(-c2ccccc2)n1)C1CCCCC1 | 6.55 | 2.39
17 | CCc1nc2ccc(Cl)cn2c1C(=O)NCc1ccc(N2CCC(c3ccc(OC(F)(F)F)cc3)CC2)cc1 [TELACEBEC] | 17.2 | 13.17
18 | O=C(Nc1nc(-c2ccccn2)cs1)C1CC1c1ccccc1F (stereo unspecified) | 16.77 | 3.89
19 | CC(C)C(C(=O)Nc1ccc(S(=O)(=O)N(C)C)cc1)c1ccc(Cl)cc1 (stereo unspecified) | 3.5 | 11.91
20 | CCCNC(=O)N1CCC2(CC1)CC(=O)c1cc(C)ccc1O2 | 20.33 | 10.17
21 | CC(C)(C)c1cc(C(=O)N2CCN(c3nccnc3C#N)CC2)n(Cc2ccccc2)n1 | 20.75 | 10.32
22 | COc1ccc2nc(C)cc(OCC(=O)NCc3ccccc3)c2c1 | 12.19 | 7.22
23 | CC(=O)Nc1ccc(-c2noc(CC3CCCN(Cc4cccc(F)c4C)C3)n2)cc1 (stereo unspecified) | 14.07 | 3.97
24 | CC1=Nc2ccc(Cl)cc2C(c2ccccc2)N1CCNC(=O)CN(C)C (stereo unspecified) | 20.65 | 6.95

Row | Compound | Inhibition (Staphylococcus aureus) [%] | Inhibition (Escherichia coli) [%]
25 | CC(C(=O)N1CCCC1)N1CCN(S(=O)(=O)c2ccc(C(C)(C)C)cc2)CC1 (stereo unspecified) | 8.1 | -2.16
26 | COc1cccc(NC(=O)c2c(NC(=O)c3cccnc3)sc3c2CCC3)c1 | 17.01 | 4.69
27 | COc1ccc(Nc2ccccc2NC(=O)c2ccc(O)nc2)cc1 | 8.88 | -4.3
28 | CCCCN(CCCC)c1c(C#N)cc(S(=O)(=O)Nc2ccccc2)cc1C#N | 3.78 | -2.29
29 | CC(C)(C)c1cc(C(=O)Nc2cccnc2)cc(C(=O)Nc2cccnc2)c1 | 15.23 | 6.88
30 | CCc1ccc([C@@H]2C[C@H](C(F)(F)F)n3ncc(C(=O)NCc4ccc(OC)cc4)c3N2)cc1 | 5.55 | -1.62
31 | c1ccc(Oc2ccc(-c3cncc(-c4ccc5[nH]ccc5c4)n3)cc2)cc1 | 11.46 | 11.21
32 | CC(C)n1ncc2c(C(=O)NCC(c3cccs3)N3CCOCC3)cc(-c3ccccc3)nc21 (stereo unspecified) | 11.85 | 3.42
33 | Cc1nn2c(O)c3c(nc2c1-c1ccc(F)cc1)CCCC3 | 17.1 | 16.25
34 | N#Cc1ccc(-c2ccc(OCC(N)=O)cc2)cc1 | 6.41 | -3.93
35 | Cc1cc(C)c2cc(C(=O)NC3CCCCCCC3)[nH]c2c1 | 16.44 | 7.15
36 | CNC1C(OC2C(OC3C(O)C(O)C(NC(=N)N)C(O)C3NC(=N)N)OC(C)C2(O)C=O)OC(CO)C(O)C1O.CNC1C(OC2C(OC3C(O)C(O)C(NC(=N)N)C(O)C3NC(=N)N)OC(C)C2(O)C=O)OC(CO)C(O)C1O.O=S(=O)(O)O.O=S(=O)(O)O.O=S(=O)(O)O (stereo unspecified) | 2.48 | 8.5
37 | CCCCc1ccc(NC(=O)Nc2ccc(O[C@H]3CCCC[C@@H]3N(C)c3ccccc3)c(F)c2)cc1 | 12.12 | 9.29
38 | Cc1nc(-c2cccc(NCc3ccccc3)c2)[nH]c1C | 19.75 | 6.38
39 | COC(=O)c1ccc(F)cc1NS(=O)(=O)c1cccc(-c2cnn(Cc3ccccc3)c2)c1 | 11.02 | 13.23
40 | Cc1cccc(Cn2ccc(NC(=O)c3ccc4c(c3)OCO4)n2)c1 | 18.14 | 6.79
41 | COc1ccc(Cn2cnc3c(-c4ccco4)nc(Cl)nc32)cc1 | 20.69 | 10.18
42 | CCNC(=O)C(C)Nc1nc(-c2cccnc2)nc2sc(C)c(C)c12 (stereo unspecified) | 4.74 | 10.74
43 | COc1ccc(CCN2CCC(NCc3cccc(N(C)C)c3)CC2)cc1 | 16.93 | 1.75
44 | Cc1[nH]c2cc(F)cc(F)c2c(=O)c1-c1ccc(Oc2ccc(OC(F)(F)F)cc2)cc1 | 11.17 | -0.95
45 | CN1CCN(S(=O)(=O)c2ccc(-c3ccc4c(Nc5ccc6nn[nH]c6c5)ccnc4c3)cc2)CC1 | 10.46 | -0.24
46 | COc1cc(OC)cc(C(=O)NCC2Cc3cc(Cl)cc(-c4ccncc4)c3O2)c1 (stereo unspecified) | 16.01 | 10.63
47 | Nc1nccc2ccc(Oc3ccncc3)cc12 | 12.81 | 7.44
48 | CNC(=O)C1Cc2ccccc2N1C(=O)Cc1ccc(F)cc1 (stereo unspecified) | 16.81 | 5.31
